ChEMBL document CHEMBL3988442, “University of Dundee, Small-Polar-MMV Screening Library” (2021)
Values joined by “and” are separate entries in the source; they are usually repeats but may differ in a detail not shown here. Equal values may be shown once. For part of these data: Potency and affinity values are given separately.

Assays:
Design in all cases: scale not given: direction of the effect not stated beside the values
[1] = target: Protein translocase subunit SecA (Escherichia coli (strain K12)) (UniProt P10408); assay: Assay to Identify E. coli SecA ATPase Inhibitors; assay type: functional; details: 30 µM
Protein translocase subunit SecA (Escherichia coli (strain K12)), sequence (P10408 whole entry): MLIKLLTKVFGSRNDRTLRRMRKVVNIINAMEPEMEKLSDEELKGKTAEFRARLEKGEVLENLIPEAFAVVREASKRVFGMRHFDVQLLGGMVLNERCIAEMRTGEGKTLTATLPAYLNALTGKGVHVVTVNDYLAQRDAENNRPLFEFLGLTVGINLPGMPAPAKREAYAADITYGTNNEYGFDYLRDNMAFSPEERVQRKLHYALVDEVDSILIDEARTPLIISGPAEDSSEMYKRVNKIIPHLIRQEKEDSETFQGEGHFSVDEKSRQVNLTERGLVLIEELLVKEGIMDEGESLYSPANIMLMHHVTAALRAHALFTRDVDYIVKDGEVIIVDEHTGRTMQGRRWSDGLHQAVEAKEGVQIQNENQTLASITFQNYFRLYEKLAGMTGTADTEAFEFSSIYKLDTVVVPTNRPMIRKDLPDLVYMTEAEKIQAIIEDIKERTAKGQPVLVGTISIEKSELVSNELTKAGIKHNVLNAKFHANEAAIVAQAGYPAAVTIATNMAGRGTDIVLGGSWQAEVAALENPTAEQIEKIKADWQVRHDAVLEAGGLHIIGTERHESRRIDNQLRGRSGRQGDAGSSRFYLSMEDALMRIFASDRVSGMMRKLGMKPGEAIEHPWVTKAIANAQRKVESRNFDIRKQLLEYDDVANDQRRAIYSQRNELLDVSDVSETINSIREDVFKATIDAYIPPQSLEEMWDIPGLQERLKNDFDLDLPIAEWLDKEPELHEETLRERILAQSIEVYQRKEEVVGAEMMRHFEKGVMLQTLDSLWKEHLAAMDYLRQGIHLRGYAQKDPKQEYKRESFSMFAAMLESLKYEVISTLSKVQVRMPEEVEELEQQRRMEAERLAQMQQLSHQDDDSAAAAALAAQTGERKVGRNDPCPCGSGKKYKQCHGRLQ

[2] = target: T1, Ubiquitin-activating enzyme e1, putative (Leishmania donovani (strain BPK282A1)) (UniProt E9BSI1); assay: Leishmania donovani Ubiquitin Activating Enzyme (LdE1); assay type: functional; details: 30 µM
T1 sequence (whole entry): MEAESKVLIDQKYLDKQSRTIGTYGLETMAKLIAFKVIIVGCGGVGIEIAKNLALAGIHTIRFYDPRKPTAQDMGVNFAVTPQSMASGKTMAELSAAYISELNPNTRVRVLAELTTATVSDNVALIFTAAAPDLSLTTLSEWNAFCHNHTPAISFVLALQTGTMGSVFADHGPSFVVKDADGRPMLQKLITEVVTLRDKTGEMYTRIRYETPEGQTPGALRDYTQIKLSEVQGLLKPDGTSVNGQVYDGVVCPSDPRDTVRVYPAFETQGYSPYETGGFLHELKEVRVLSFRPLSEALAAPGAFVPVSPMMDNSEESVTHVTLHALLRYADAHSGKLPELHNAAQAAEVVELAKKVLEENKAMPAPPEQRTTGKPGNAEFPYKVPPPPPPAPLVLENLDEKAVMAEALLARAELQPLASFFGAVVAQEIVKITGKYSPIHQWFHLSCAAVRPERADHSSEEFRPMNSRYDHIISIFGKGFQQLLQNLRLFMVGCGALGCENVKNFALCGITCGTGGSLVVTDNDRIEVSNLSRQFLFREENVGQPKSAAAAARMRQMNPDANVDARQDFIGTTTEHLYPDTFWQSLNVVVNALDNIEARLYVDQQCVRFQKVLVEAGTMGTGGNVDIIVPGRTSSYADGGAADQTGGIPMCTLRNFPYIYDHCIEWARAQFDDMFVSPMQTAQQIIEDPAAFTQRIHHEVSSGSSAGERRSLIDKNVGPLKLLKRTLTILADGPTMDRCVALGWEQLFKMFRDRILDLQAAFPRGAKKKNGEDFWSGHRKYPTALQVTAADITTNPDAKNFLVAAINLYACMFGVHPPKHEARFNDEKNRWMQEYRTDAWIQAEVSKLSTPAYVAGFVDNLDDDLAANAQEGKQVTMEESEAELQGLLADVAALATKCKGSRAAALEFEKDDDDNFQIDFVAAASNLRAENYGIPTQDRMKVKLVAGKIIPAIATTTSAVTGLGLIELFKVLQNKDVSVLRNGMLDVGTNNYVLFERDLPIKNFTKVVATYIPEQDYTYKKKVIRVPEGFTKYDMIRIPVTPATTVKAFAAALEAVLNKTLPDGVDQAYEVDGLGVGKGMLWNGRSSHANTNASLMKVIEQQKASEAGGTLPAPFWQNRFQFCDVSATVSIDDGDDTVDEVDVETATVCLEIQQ

[3] = target: AMP-activated protein kinase, AMPK (Homo sapiens) (UniProt P54646+O43741+P54619+Q9UGJ0+Q9Y478+Q13131+Q9UGI9); assay: AMP-dependent Kinase enzyme assay. An in vitro enzyme assay that detects ADP turnover that is directly proportional to AMPK activity. This uses naive AMPK that is activated during the assay with MK-8722; assay type: functional; details: 30 µM
[4] = target: Sialic acid-binding Ig-like lectin 9 (Homo sapiens) (UniProt Q9Y336); assay: Hs-Siglec9 ALPHAscreen SOP 20170721; details: 10 µM
Sialic acid-binding Ig-like lectin 9 (Homo sapiens), sequence (Q9Y336 whole entry): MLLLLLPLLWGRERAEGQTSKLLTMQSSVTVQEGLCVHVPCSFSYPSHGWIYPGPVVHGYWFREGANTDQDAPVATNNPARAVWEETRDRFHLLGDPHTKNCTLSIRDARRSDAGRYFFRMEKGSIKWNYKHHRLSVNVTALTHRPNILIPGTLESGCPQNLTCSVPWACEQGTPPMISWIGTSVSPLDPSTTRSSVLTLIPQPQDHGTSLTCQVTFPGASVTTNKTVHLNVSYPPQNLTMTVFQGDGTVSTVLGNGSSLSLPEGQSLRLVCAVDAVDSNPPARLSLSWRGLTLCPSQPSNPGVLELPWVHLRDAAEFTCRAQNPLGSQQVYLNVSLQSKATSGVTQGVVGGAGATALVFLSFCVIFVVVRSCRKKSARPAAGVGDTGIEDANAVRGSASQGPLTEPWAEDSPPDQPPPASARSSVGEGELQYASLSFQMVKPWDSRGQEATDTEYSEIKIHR

Trypanosoma cruzi = assay: Trypanosoma cruzi phosphomannomutase and mannose-1-phosphate guanylyltransferase assay; assay type: functional; details: 10 µM
[5] = target: T2, Arginase-2, mitochondrial (Homo sapiens) (UniProt P78540); assay: in vitro enzyme assay to detect the production of urea directly proportional to the activity of Arginase II; assay type: functional; also: in the data most compounds retested in dose-response had high values
T2 sequence (whole entry): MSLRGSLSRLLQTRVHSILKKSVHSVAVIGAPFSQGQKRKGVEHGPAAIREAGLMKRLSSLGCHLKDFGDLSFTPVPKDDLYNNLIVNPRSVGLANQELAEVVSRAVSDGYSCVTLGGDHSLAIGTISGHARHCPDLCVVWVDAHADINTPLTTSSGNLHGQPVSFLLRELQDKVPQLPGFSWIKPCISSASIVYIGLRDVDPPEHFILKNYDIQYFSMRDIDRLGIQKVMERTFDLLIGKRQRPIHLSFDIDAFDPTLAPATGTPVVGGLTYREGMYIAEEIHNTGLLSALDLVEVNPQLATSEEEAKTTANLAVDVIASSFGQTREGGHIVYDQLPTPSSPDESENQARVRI

[6] = target: T3, Proteasome subunit beta (Trypanosoma cruzi) (UniProt O96673); assay: Trypanosoma cruzi proteasome chymotrypsin-like activity (TcProtChymo) assay.; also: in the data most compounds retested in dose-response had high values; assay type: functional; details: 9.37 µM
T3 sequence (whole entry): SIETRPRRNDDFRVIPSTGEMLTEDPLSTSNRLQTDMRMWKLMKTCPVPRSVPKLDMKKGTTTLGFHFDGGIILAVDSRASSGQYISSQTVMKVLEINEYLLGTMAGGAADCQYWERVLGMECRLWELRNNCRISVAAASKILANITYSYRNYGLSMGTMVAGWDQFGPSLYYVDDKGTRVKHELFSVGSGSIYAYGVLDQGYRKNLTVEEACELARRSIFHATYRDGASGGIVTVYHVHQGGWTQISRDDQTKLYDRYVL

N/A = assay: Trypanosoma cruzi proteasome luciferase counter-screen; assay type: functional; details: 9.37 µM
Homo sapiens = species: Homo sapiens; assay: To identify inhibition of the IFN signalling (Jak-Stat) pathway via expression of an eGFP reporter gene under the control of an IFN-stimulated response element (ISRE) containing MxA promoter.; assay type: functional; details: 30 µM
[7] = target: T4, Tyrosyl-tRNA synthetase, putative (Trypanosoma cruzi (strain CL Brener)) (UniProt Q4DSP6); assay: Trypanosoma cruzi tyrosyl tRNA synthetase (TcYRS) _High Tyrosine SOP; assay type: functional; details: 30 µM; also: in the data most compounds retested in dose-response had high values
T4 sequence (whole entry): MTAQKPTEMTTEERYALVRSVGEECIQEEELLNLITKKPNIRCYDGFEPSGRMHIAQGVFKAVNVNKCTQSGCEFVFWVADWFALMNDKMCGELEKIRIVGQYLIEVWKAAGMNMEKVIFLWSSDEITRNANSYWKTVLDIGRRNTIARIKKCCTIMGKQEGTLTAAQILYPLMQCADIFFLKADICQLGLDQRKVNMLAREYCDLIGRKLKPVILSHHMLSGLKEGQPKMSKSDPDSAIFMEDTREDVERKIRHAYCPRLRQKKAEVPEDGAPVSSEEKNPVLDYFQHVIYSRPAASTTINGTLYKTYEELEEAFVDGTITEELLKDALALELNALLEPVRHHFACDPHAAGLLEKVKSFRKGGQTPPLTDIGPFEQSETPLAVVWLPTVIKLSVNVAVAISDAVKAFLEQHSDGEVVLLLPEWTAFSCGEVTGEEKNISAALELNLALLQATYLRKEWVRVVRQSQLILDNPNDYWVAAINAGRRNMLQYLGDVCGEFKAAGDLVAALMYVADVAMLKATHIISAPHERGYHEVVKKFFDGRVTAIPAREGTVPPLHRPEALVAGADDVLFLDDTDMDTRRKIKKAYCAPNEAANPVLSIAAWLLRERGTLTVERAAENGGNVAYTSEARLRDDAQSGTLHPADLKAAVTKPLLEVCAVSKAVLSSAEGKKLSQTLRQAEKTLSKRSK

[8] = target: T4, Tyrosyl-tRNA synthetase, putative (Trypanosoma cruzi (strain CL Brener)); assay: Trypanosoma cruzi tyrosyl tRNA synthetase (TcYRS) SOP; assay type: functional; details: 30 µM
[9] = target: Chromo domain-containing protein 1 (Saccharomyces cerevisiae (strain ATCC 204508 / S288c) (Baker's yeast)) (UniProt P32657); assay: ScCHD-1 Enzyme Inhibition Assay; assay type: functional; details: 30 µM; also: in the data most compounds retested in dose-response had high values
Chromo domain-containing protein 1 (Saccharomyces cerevisiae (strain ATCC 204508 / S288c) (Baker's yeast)), sequence (P32657 whole entry, the tested form may be a part): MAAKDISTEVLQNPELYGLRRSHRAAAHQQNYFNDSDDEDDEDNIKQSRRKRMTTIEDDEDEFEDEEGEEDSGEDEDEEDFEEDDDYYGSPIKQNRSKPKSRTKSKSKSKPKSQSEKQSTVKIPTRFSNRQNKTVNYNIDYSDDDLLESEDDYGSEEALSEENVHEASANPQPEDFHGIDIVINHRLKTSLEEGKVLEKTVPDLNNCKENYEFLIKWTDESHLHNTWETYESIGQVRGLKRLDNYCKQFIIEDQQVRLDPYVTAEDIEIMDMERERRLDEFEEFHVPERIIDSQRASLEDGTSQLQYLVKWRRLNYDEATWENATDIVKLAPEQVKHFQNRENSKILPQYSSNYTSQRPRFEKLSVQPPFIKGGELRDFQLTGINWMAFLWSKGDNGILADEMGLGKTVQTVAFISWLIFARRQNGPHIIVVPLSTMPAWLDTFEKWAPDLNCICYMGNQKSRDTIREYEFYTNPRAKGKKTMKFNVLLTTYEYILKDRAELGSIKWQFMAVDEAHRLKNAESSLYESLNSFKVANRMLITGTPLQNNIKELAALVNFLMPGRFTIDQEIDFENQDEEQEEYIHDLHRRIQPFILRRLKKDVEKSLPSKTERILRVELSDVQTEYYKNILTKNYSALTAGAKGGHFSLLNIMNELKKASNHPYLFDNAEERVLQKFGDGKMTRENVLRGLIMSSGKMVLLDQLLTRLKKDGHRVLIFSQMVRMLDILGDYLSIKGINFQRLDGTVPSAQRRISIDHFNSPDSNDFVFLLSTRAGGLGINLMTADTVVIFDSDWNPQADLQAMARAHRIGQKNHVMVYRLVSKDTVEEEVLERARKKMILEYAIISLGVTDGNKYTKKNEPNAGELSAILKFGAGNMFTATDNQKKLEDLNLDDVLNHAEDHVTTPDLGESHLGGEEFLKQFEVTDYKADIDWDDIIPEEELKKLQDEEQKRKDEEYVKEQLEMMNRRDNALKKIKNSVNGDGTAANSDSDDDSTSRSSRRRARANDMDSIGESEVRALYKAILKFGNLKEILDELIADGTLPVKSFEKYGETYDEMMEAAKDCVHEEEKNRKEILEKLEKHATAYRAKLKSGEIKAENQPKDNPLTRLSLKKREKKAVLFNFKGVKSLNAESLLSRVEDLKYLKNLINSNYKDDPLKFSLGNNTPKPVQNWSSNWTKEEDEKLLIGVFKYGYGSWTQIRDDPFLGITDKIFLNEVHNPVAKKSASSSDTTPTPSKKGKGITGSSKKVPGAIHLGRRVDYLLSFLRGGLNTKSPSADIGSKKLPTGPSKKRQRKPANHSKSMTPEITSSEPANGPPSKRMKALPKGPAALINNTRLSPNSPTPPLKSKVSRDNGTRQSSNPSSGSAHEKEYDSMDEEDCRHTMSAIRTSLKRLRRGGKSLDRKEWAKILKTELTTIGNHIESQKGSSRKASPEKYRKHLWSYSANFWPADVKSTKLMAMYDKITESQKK

Compound	Percent Effect [1]	Percent Effect [2]	Percent Effect [3]	Percent Effect [4]	Percent Effect (Trypanosoma cruzi)	Percent Effect ([5]; 33.3 µM)	Percent Effect [6]	Percent Effect (N/A)	Percent Effect (Homo sapiens)	Percent Effect [7]	Percent Effect [8]	Percent Effect [9]	Percent Effect ([5]; 30 µM)
Cc1ccc(-c2cc(C(=O)NC(C)C(=O)N3CCCCC3)on2)cc1 (stereo not given)	-6.75%	13.2%	6.88%	1.96%	4.19%	5.92%	34.9% and 32.7% and 30.8%	29.4%	10.4%	2.13%	10.4%	-6.32%	
CCCN1CCC(NC(=O)c2ccc(F)cc2I)CC1	-2.2%	18.1%	-6.61%	17.7%	2.23%	24.3%	12.5%		-17.1%	8.42%	15.4%	-5.41%	5.95%
CN(Cc1cccnc1)C1CC2(CCN(c3ccccn3)CC2)C1	-2.7%	13.3%	11%	-6.68%	-5.12%	-1.17%	3.26%		27.4%	7.45%	16.7%	-5.79%	3.78%
Cn1cccc1C(=O)N1CCC2(CC1)CN(c1cncnc1)C(=O)CO2	-7.32%	-189%	-15.1%	-0.563%	-6.69%	-1.17%	51% and 53.6% and 55.8%	4.36% and 0.727%	18.6%	-69.2%	-150%	-4.5%	
CNC(=O)[C@H]1C[C@@H]2CN(C(=O)c3cscn3)C[C@@H]2N1S(C)(=O)=O	-2.22%	5.33%	0.103%	9.01%	-4.05%	-27.1%	5.64%		-13%	4.17%	-52.5%	-3.61%	4.87%
Cc1ccc(CNC(=O)N(Cc2ccccc2F)C2CC2)cn1	-6.51%	2.67%	0.556%	21.6%	-1.27%	-2.6%	7.85%		15.6%	6.01%	8.64%	-2.37%	13.5%
CC1CCN(S(=O)(=O)c2cccn(CC(=O)NC3CCCC3)c2=O)CC1	-2.96%	5.48%	-5.65%	-2%	-5.68%	0.455%	17.2%		4.13%	3.23%	10%	-2.6%	2.7%
CN(C)C(=O)CNC(=O)c1cc(Br)c2c(c1)OCCO2	-5.71%	8%	-2.43%	7.31%	4.58%	1.56%	21.6%		-10.2%	7.1%	18.5%	-4.33%	4.87%
CN(Cc1ccco1)[C@@H]1CN(Cc2ccco2)[C@@H]2CCCO[C@H]12	-1.09%	2.67%	15.3%	-0.135%	-5.71%	3.03%	13.5%		2.84%	4.25%	11.5%	-5.52%	-2.7%
Cc1nc(C2CCCN2C(=O)CNS(C)(=O)=O)no1 (stereo not given)	-2.65%	5.33%	-7.92%	-1.69%	-0.876%	0%	10.5%		5.88%	7.1%	18.5%	-12.8%	-12.4%
